# Test results taken from PubChem BioAssay.
# Several values for one entry are separate records, joined by “and”; a condition that tells them apart may be missing. Equal entries are not always repeated. Activity calls are given as the source filed them. Unless noted, no stated cut-off is given here; in the data, active means inhibition above about 80%; inactive means the rest.
# Assays:
# [1] = viability loss with induced miR-34 in A549 – imaging, A549 dox-inducible miR-34, nuclei and caspase counts, primary screen (AID 1347080;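 active means compounds whose cell count with miR-34 switched on is under 0.7 times the count with it off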); conditions: A549 miR-34 inducible, Hoechst nuclei count, 48 h
# [2] = MELAS cybrid and Rieske KO viability enhancers – cell-based, MELAS cybrids, Rieske KO mouse fibroblasts, CellTiter-Glo, primary screen (AID 1508586;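 active means mean z-score across replicates of 1.96 or higher in either the MELAS or the Rieske mutant cell line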;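 further: z relative to plate mean and SD of compound and empty wells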); conditions: low glucose
# [3] = galactose survival enhancers in mitochondrial complex I cybrids – cell-based, galactose medium, ATP luminescence, primary screen (AID 1645843;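 active means z-score of at least 1.8 in each of two replicates, scored against plate mean and spread of sample wells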;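 further: positive z means more ATP and so rescue of galactose-driven cybrid death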); conditions: complex I mutant cybrid cells, 72 h, stronger effect = higher value
# [4] = growth inhibition, single agent or in combination, cell-based, chromothripsis tumors, cisplatin or BGB combos (AID 1671449); conditions: LFS_MB_P medulloblastoma cells;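 further: cells exposed for 96 hours; 0% = vehicle DMSO and 100% = killing by high DMSO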
# [5] = growth inhibition, single agent and combos, cell-based, chromothripsis tumors, cisplatin or BGB combos (AID 1671450); conditions: HDN33 neuroblastoma cells, stronger effect = higher value;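 further: cells exposed to compound for four days; 0% = vehicle DMSO and 100% = cell killing by high DMSO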
# [6] = growth inhibition, single agents and combos, ICB984, cell-based, cisplatin or BGB combos, synergistic combos for chromothripsis tumors (AID 1671451; call rule not given here;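 further: cells exposed for 96 hours before readout; 0% = vehicle DMSO and 100% = killing by high DMSO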); conditions: ICB984 medulloblastoma cells, drug combinations, stronger effect = higher value
# [7] = growth inhibition, single agents and combos, LFS_MB_1R, cell-based, cisplatin or BGB combos, synergistic combos for chromothripsis tumors (AID 1671452); conditions: LFS_MB_1R medulloblastoma cells, stronger effect = higher value;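 further: cells exposed for 96 hours before readout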
# [8] = growth inhibition, single agents and combos, HTB85, cell-based, BGB or cisplatin IC20 combos, synergistic combos for chromothripsis tumors (AID 1671453); conditions: HTB85 osteosarcoma cells, drug combinations, stronger effect = higher value;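 further: cells exposed for 96 hours before readout; 0% = vehicle DMSO and 100% = high DMSO killing control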
# [9] = growth inhibition, single agents and combos, CRL2098, cell-based, BGB or cisplatin IC20 combos, synergistic combos for chromothripsis tumors (AID 1671454); conditions: CRL2098 osteosarcoma cells, drug combinations, stronger effect = higher value;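 further: cells exposed for 96 h before readout; 0% = vehicle DMSO and 100% = killing by high DMSO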
# [10] = growth inhibition, single agents and combos, HD-MB03, cell-based, BGB or cisplatin IC20 combos, synergistic combos for chromothripsis tumors (AID 1671455; in the data active means inhibition above about 83%;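 further: 0% = vehicle DMSO and 100% = high DMSO as cytotoxic control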); conditions: HD-MB03 medulloblastoma cells, stronger effect = higher value
# [11] = growth inhibition, single agents and combos, UWB1.289, cell-based, BGB or cisplatin combos, synergistic combos for chromothripsis tumors (AID 1671456); conditions: UWB1.289 ovarian carcinoma cells, stronger effect = higher value;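 further: cells exposed to compound for four days; 0% = vehicle DMSO and 100% = killing by high DMSO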
# [12] = growth inhibition, single agents and combos, LFS_MB_2R, cell-based, cisplatin combos, synergistic combos for chromothripsis tumors (AID 1671457); conditions: LFS_MB_2R medulloblastoma cells, stronger effect = higher value;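 further: cells exposed to compound for four days before readout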
# [13] = growth inhibition, MDA-MB-436, cell-based, BGB or cisplatin combos, synergistic combos for chromothripsis tumors (AID 1671458; call rule not given here;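 further: cells exposed for 96 hours; 0% = vehicle DMSO and 100% = killing by high DMSO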); conditions: MDA-MB-436 breast carcinoma growth inhibition, drug combinations, stronger effect = higher value
# [14] = UWB1.289_BRCA1 ovarian cancer growth, cell-based, BGB or cisplatin combinations (AID 1671459); conditions: UWB1.289 BRCA1 ovarian carcinoma, drug combinations, stronger effect = higher value
# [15] = drug combination toxicity in non-malignant astrocytes – cell-based, BGB or cisplatin IC20 combos, cytotoxicity control for chromothriptic childhood tumor combination screen (AID 1671460); conditions: Human astrocytes, viability inhibition, drug combinations, at 0.5 µM, stronger effect = higher value;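 further: cells exposed to compounds for 96 hours before viability readout; 0% = vehicle and 100% = killing control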
# [16] = BT084 cell growth, single and combined drugs, ICGC_MB145, cisplatin and BGB IC40 combos (AID 1671461); conditions: BT084 medulloblastoma cells, drug combinations, stronger effect = higher value;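 further: cells exposed to drugs for 96 hours; 0% = vehicle DMSO and 100% = high DMSO full killing control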
# [17] = RCMB18 cell growth, single agent and combined, cisplatin and BGB IC40 combos (AID 1671462); conditions: RCMB18 medulloblastoma cells, stronger effect = higher value;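 further: cells exposed to compound for four days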
# [18] = CRL1545 cell growth, single agent and combined, cisplatin and BGB IC20 combos (AID 1671464); conditions: CRL1545 osteosarcoma cells, stronger effect = higher value;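 further: cells exposed to compound for 96 hours before readout; 0% = vehicle DMSO and 100% = high DMSO killing control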
# [19] = stronger effect = lower value, cell number ratio, induced over uninduced
# [20] = measured here: relative caspase fold change +Dox/-Dox
# [21] = measured here: total cells with miR-34 induction, stronger effect = lower value
# [22] = measured here: total cells without miR-34 induction
# [23] = MELAS cybrid survival, CellTiter-Glo 48 h, stronger effect = higher value
# [24] = Rieske KO mouse fibroblast survival, CellTiter-Glo 72 h
# [25] = measured here: combination with BGB IC40, at 0.05 µM
# [26] = measured here: with BGB IC20 combination, at 0.5 µM
# [27] = measured here: with cisplatin IC20 combination, at 0.5 µM
# [28] = measured here: combination with cisplatin, at 0.5 µM
# [29] = measured here: combination with cisplatin, at 5 µM
smiles,measurement,setting,value
NC(N)=NCC(=O)O,fold change,[1]; [19],0.926 (inactive)
same,fold change,[1]; [20],0.467
same,cell count,[1]; [21],8690
same,cell count,[1]; [22],9380
same,z-score,[2]; [23],0.863 (inactive)
same,z-score,[2]; [24],0.0822
same,z-score,[3],0.15 (inactive)
CC(=O)NCC(=O)N1CCN(Cc2ccc3c(c2)OCO3)C(=O)C1,fold change,[1]; [19],0.905 (inactive)
same,fold change,[1]; [20],1.72
same,cell count,[1]; [21],8860
same,cell count,[1]; [22],9790
same,z-score,[2]; [23],0.0526 (inactive)
same,z-score,[2]; [24],-0.343
same,z-score,[3],-0.565 (inactive)
CC(=O)N1CCCC(Cn2cnc3scc(-c4cc(C)ccc4C)c3c2=O)C1 (stereo unspecified),fold change,[1]; [19],0.917 (inactive)
same,fold change,[1]; [20],1.14
same,cell count,[1]; [21],8240
same,cell count,[1]; [22],8990
same,z-score,[2]; [23],-0.328 (inactive)
same,z-score,[2]; [24],-0.378
same,z-score,[3],0.155 (inactive)
O=c1[nH]cnc2c1ncn2C1CCC(CO)O1 (stereo unspecified),fold change,[1]; [19],0.874 (inactive) and 0.873 (inactive)
same,fold change,[1]; [20],1.69 and 1.3
same,cell count,[1]; [21],9660 and 7790
same,cell count,[1]; [22],11100 and 8920
same,z-score,[2]; [23],-0.36 (inactive)
same,z-score,[2]; [24],0.371
same,z-score,[3],0.465 (inactive)
same,inhibition,"[4]; at 0.5 µM, stronger effect = higher value",-32.9% (inactive)
same,inhibition,"[4]; measured here: combination with BGB IC20, at 0.005 µM",-16.1%
same,inhibition,"[4]; measured here: combination with BGB IC40, at 0.005 µM",-29.5%
same,inhibition,[4]; [25],-24.5%
same,inhibition,"[4]; measured here: combination with cisplatin, at 0.5 µM, stronger effect = higher value",-38.2%
same,inhibition,"[4]; measured here: combination with cisplatin, at 5 µM, stronger effect = higher value",-16.6%
same,inhibition,"[5]; BGB combo, at 5 µM",-15.1%
same,inhibition,[5]; at 0.5 µM,-10.3% (inactive)
same,inhibition,"[5]; cisplatin combo, at 5 µM",0.055%
same,inhibition,[5]; [26],-9.52%
same,inhibition,[5]; [27],-5.77%
same,inhibition,"[5]; single agent, at 5 µM",-6.37%
same,inhibition,"[6]; BGB IC20 combo, at 0.005 µM",3.8%
same,inhibition,"[6]; BGB IC40 combo, at 0.005 µM",-17.3%
same,inhibition,"[6]; BGB IC40 combo, at 0.05 µM",-42.9%
same,inhibition,[6]; at 0.5 µM,-12.4% (inactive)
same,inhibition,"[6]; cisplatin combo, at 0.05 µM",-46.9%
same,inhibition,"[6]; cisplatin combo, at 0.5 µM",-0.57%
same,inhibition,"[6]; cisplatin combo, at 5 µM",-45.9%
same,inhibition,"[6]; measured here: 5 uM single agent, at 5 µM",-17.3%
same,inhibition,[7]; at 0.5 µM,-24.1% (inactive)
same,inhibition,[7]; [25],-1.26%
same,inhibition,[7]; [28],-27.1%
same,inhibition,[7]; [29],-51.2%
same,inhibition,[8]; at 0.5 µM,0.13% (inactive)
same,inhibition,"[8]; measured here: with BGB IC20, at 0.5 µM",-29.8%
same,inhibition,"[8]; measured here: with BGB IC20, at 5 µM",-39.1%
same,inhibition,"[8]; measured here: with cisplatin IC20, at 0.5 µM",5.05%
same,inhibition,"[8]; measured here: with cisplatin IC20, at 5 µM",-50%
same,inhibition,"[8]; single agent, at 5 µM",-11.3%
same,inhibition,[9]; at 0.5 µM,-44.8% (inactive)
same,inhibition,"[9]; measured here: combination with BGB at IC20, at 0.5 µM",-57.1%
same,inhibition,"[9]; measured here: combination with cisplatin at IC20, at 0.5 µM",-26.9%
same,inhibition,[10]; at 0.5 µM,-5.57% (inactive)
same,inhibition,"[10]; measured here: combo with BGB at IC20, at 0.5 µM",0.583%
same,inhibition,"[10]; measured here: combo with cisplatin at IC20, at 0.5 µM",-5.27%
same,inhibition,[11]; at 0.5 µM,-1.68% (inactive)
same,inhibition,"[11]; measured here: inhibition with BGB combination, at 0.05 µM",-32%
same,inhibition,"[11]; measured here: inhibition with cisplatin combination, at 0.05 µM",-6.01%
same,inhibition,[12]; at 0.5 µM,-19.9% (inactive)
same,inhibition,[12]; [28],-27.6%
same,inhibition,[12]; [29],-58%
same,inhibition,[13]; at 0.5 µM,-28.3% (inactive)
same,inhibition,"[13]; measured here: BGB combination, at 0.5 µM",-25.6%
same,inhibition,"[13]; measured here: BGB combination, at 5 µM",-24.3%
same,inhibition,"[13]; measured here: cisplatin combination, at 0.5 µM",-38.2%
same,inhibition,"[13]; measured here: cisplatin combination, at 5 µM",-39%
same,inhibition,"[14]; BGB combination, concentration series, at 5 µM",-6.99%
same,inhibition,[14]; at 0.5 µM,-4.59% (inactive)
same,inhibition,"[14]; cisplatin combination, concentration series, at 5 µM",5.72%
same,inhibition,[15],4.8% (inactive)
same,inhibition,[15]; measured here: combo with BGB IC20,-5.94%
same,inhibition,[15]; measured here: combo with cisplatin IC20,2.75%
same,inhibition,[16]; at 0.5 µM,-19.3% (inactive)
same,inhibition,"[16]; cisplatin combination, at 0.5 µM",2.66%
same,inhibition,"[16]; cisplatin combination, at 5 µM",7.38%
same,inhibition,"[16]; measured here: BGB IC40 combination 0.05 uM, at 0.05 µM",1%
same,inhibition,"[16]; single agent, at 5 µM",-10.4%
same,inhibition,[17]; at 0.5 µM,-28.1% (inactive)
same,inhibition,"[17]; cisplatin combo, at 5 µM",-8.55%
same,inhibition,"[17]; measured here: BGB IC40 combination, at 0.05 µM",12.3%
same,inhibition,[17]; [28],-23.6%
same,inhibition,"[17]; single agent, at 5 µM",-21%
same,inhibition,[18]; at 0.5 µM,-13.6% (inactive)
same,inhibition,[18]; [26],0.279%
same,inhibition,[18]; [27],-23.2%
same,inhibition,"[18]; single agent, at 0.05 µM",-52.8%
same,inhibition,"[18]; single agent, at 5 µM",-4.43%
